Shown are actives, neighbours in structure and some others; about 3% of the full set was active somewhere.
SENP6 inh = inhibitors of human SENP6 protease. inhibition, % at 10 µM. Recombinant SENP6 catalytic domain, aminoluciferin luminescence. actives 1.8% (n = 330,000). AID 2599;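 active = inhibition above about 50% at the single tested dose, limit read from the data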;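 note: plate controls were DMSO wells with enzyme for no effect and DMSO wells lacking enzyme for full effect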
PPC-1+TRAIL kill = kills PPC-1 cancer cells in the presence of TRAIL; PPC-1 cells + TRAIL, ATPLite viability luminescence; cell killing (% activity), % at 4 µM or 5 µM; actives 0.41% (n = 220,000); AID 1443;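 active = cell killing above 50% in the first pass at 4 µM, then a duplicate retest at 5 µM averaging 50% or more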;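 note: plate controls were cells with TRAIL plus DMSO for no effect and medium-only wells lacking cells for full effect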
C8 TRAIL sens = sensitizes caspase-8 expressing cells to TRAIL; inhibition (viability loss, TRAIL sensitization), % at 10 µM; actives 1% (n = 360,000); NB7+C8 cells + TRAIL, ATPlite viability luminescence; AID 624354;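 active = compounds causing at least 50% loss of cell viability in the single-dose screen, relative to plate controls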
SENP8 block-1 = inhibitors of human SENP8 protease. inhibition, % at 20 µM. Q96LD8. actives 0.64% (n = 360,000). recombinant SENP8, Nedd8 substrate fluorescence; in the data active = inhibition mostly above about 40%, no sharp cut-off; inactive = mostly below about 27%
Target sequence (Q96LD8 whole entry, looked up): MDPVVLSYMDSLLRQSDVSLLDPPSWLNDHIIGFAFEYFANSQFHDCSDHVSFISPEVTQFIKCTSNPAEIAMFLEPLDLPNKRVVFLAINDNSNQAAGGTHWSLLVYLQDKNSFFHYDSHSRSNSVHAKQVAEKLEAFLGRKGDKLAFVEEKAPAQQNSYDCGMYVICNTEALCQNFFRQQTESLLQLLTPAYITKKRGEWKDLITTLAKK
SENP7 inh = blocks the human protease SENP7 | Q9BQF6 | recombinant SENP7, Z-RLRGG-aminoluciferin luminescence, 40 min | inhibition, % at 5 µM | actives 1.5% (n = 330,000);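 active = inhibition above about 50% at the single test dose, limit read from the data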;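 note: plate controls were DMSO with enzyme for no effect and no enzyme buffer wells for full effect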
Target sequence (Q9BQF6 706-1050 limits assumed): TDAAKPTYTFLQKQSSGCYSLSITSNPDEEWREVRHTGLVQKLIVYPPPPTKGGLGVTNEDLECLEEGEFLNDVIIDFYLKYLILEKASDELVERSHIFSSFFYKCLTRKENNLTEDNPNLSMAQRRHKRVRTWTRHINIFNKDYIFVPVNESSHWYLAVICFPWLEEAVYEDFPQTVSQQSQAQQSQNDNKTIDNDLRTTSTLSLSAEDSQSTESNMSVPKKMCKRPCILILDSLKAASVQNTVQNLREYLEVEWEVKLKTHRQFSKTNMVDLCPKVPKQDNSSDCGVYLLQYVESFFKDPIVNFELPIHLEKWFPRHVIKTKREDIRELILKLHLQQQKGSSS
SENP8 block-2 = inhibitors of human SENP8 protease. actives 1.2% (n = 330,000). AID 2540. purified SENP8, Z-RLRGG-aminoluciferin cleavage, luminescence. inhibition, % at 10 µM; in the data active = inhibition above about 50%
SENP8 confirm = confirmation of human SENP8 protease inhibitors | shares compounds with SENP7 inh | actives 40% (n = 6,200) | inhibition, % at 12.5 µM | AID 488912 | Recombinant SENP8, Z-RLRGG-aminoluciferin luminescence, 60 min;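 active = mean inhibition across replicates above about 50%, limit read from the data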
SENP6 confirm = human SENP6 inhibition, confirmed. inhibition, % at 12.5 µM. actives 58% (n = 6,200). shares compounds with SENP7 inh. recombinant SENP6, Z-RLRGG-aminoluciferin luminescence
SENP7 conf = human SENP7 inhibition, confirmed. recombinant SENP7, Z-RLRGG-aminoluciferin luminescence, 40 min. shares compounds with SENP7 inh. inhibition, % at 12.5 µM. actives 69% (n = 6,200)
Casp3 SENP sel = inhibits human caspase-3 in SENP selectivity test; purified caspase-3, Z-DEVD-aminoluciferin luminescence, 60 min; inhibition, % at 12.5 µM; shares compounds with SENP7 inh; actives 60% (n = 6,200);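 active = mean inhibition above about 50%, limit read from the data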;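 note: plate controls were enzyme with DMSO for no effect and wells without caspase-3 for full effect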
Luc interf = luminescence interference (SENP counter-screen); shares compounds with SENP7 inh; Pre-incubated SENP8/Z-RLRGG-aminoluciferin, luciferase luminescence interference; inhibition, % at 12.5 µM; actives 39% (n = 6,200); AID 488919;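 active = mean inhibition above about 50% when retested at one dose, limit read from the data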;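 note: plate controls were DMSO wells with completed reaction for no effect and substrate without enzyme for full effect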
Active calls of the source: *; . = no result shown.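 Rule for the calls, unless noted: active = mean inhibition above about 50% in the one-dose retest (limit read from the data); inactive = the rest.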

SMILES	SENP6 inh	PPC-1+TRAIL kill	C8 TRAIL sens	SENP8 block-1	SENP7 inh	SENP8 block-2	SENP8 confirm	SENP6 confirm	SENP7 conf	Casp3 SENP sel	Luc interf
Cc1ccc(S(=O)(=O)N2CCN(CC(=O)Nc3ccnn3C3CCCC3)CC2)cc1	2	.	-14	6	-1	-2	.	.	.	.	.
O=C(Nc1ccc(Cl)cn1)c1cc2ccccc2o1	74*	22	42	8	79*	59*	9	64*	82*	70*	28
COc1ccc(Cl)cc1Nc1nc(-c2sc(NC(=O)c3ccccc3)nc2C)cs1	44	4	.	.	45	44	.	.	.	.	.
c1ccc(-c2nc(-c3ccccn3)nc(-c3ccccn3)n2)nc1	-15	7	30	0	-12	-14	.	.	.	.	.
COc1cc(OC)cc(-c2nc3cc(C)ccc3o2)c1	97*	29	26	-39	98*	94*	95*	97*	101*	94*	93*
Cc1occc1C(=O)N/N=C/c1ccc(N(C)C)cc1	96*	18	31	-450	98*	96*	11	100*	104*	99*	98*
O=C1CCC(C(=O)Nc2ccc([N+](=O)[O-])cc2)N1 (stereo unspecified)	-7	.	-12	-4	3	-1	.	.	.	.	.
Clc1ccc(-c2cn3cc(Cl)ccc3n2)cc1	82*	.	41	-182	93*	69*	27	42	45	40	15
N#CCc1ccc(OCCCN2CCC(C(O)(c3ccccc3)c3ccccc3)CC2)cc1	.	.	-8	16	.	.	.	.	.	.	.
COC(=O)c1ccc(CSc2nc3ccccc3o2)cc1	85*	-4	3	16	91*	87*	-24	91*	100*	80*	65*
N/C(=N\OC(=O)c1ccco1)c1cccc(Br)c1	78*	-3	0	19	74*	52*	70*	68*	90*	76*	67*
O=C(N/N=C/C(Cl)=C/c1ccccc1)c1ccc2c(c1)OCO2	-9	.	25	-3	-5	-4	.	.	.	.	.
Nc1ccccc1-c1nc2ccccc2s1	76*	-10	-24	-437	59*	54*	61*	83*	96*	55*	44
Cc1ccc(C(=O)OCC(=O)Nc2ccc3c(c2)OCO3)o1	4	-3	-3	15	-5	-7	.	.	.	.	.
CN(Cc1ccccc1)C(=O)COC(=O)C1CCN(S(=O)(=O)c2ccc(Cl)c(C(F)(F)F)c2)CC1	-9	.	-15	8	0	-5	.	.	.	.	.
CSc1ncccc1C(=O)OCC(=O)c1cc(C)n(C)c1C	54*	.	25	1	37	37	14	46	82*	73*	45
S=C(Nc1ccccc1)c1ccccn1	64*	-22	10	30	59*	54*	13	42	83*	59*	46
Clc1ccccc1CONc1ncnc2nonc12	62*	23	2	21	36	34	39	33	71*	53*	61*
CCN(C[C@H]1N[C@@](CC)(C(=O)OC)[C@H]2C(=O)N(C)C(=O)[C@@H]12)S(=O)(=O)c1ccccc1	24	.	-12	12	6	9	.	.	.	.	.
c1ccc(-c2nnc(-c3ccccn3)s2)nc1	90*	48	38	-20	89*	83*	91*	93*	102*	96*	88*
COc1cccc(NC(=O)c2csc3c2CCCC3)c1	68*	13	9	-3	62*	54*	59*	59*	87*	49	25
Cc1ccc(C)c(NC(=O)c2cc3ccccc3o2)c1	40	.	22	11	53*	26	52*	49	78*	58*	31
Cc1cc(C(=O)O)ccc1N/C=C1\CCCC(C)C1=O (stereo unspecified)	79*	4	1	-44	27	77*	9	89*	99*	62*	88*
Cn1cccc1/C=C1\CC(C(C)(C)C)C/C(=C\c2cccn2C)C1=O (stereo unspecified)	19	-11	10	14	9	3	.	.	.	.	.
O=C1CN(C(=O)COc2ccc(Cl)c(Cl)c2)c2ccccc2N1	-13	.	4	-8	-3	-15	.	.	.	.	.
SMILES	SENP6 inh	PPC-1+TRAIL kill	C8 TRAIL sens	SENP8 block-1	SENP7 inh	SENP8 block-2	SENP8 confirm	SENP6 confirm	SENP7 conf	Casp3 SENP sel	Luc interf
COC(CNC(=O)c1cccnc1)OC	0	-5	10	1	2	0	.	.	.	.	.
FC(F)(F)c1nc2nc(Cl)c(Cl)nc2[nH]1	.	.	-9	-240	.	.	.	.	.	.	.
Cc1cc(C)nc(N/N=C/c2cccc([N+](=O)[O-])c2)n1	-8	2	2	20	0	5	.	.	.	.	.
Cc1ccc(NC2Sc3ccccc3NC2=O)cc1 (stereo unspecified)	77*	24	16	9	30	53*	53*	41	68*	57*	55*
N/C(=N/OCc1cccc([N+](=O)[O-])c1)c1nonc1N	-22	15	7	0	-5	-8	.	.	.	.	.
Cc1cccc(C(=O)O/N=C/c2ccc(Br)cc2)c1	68*	8	1	6	62*	61*	50	74*	88*	61*	34
Cn1cnc2c(cnn2C)c1=O	.	.	10	9	.	.	.	.	.	.	.
Cc1ccc(C(=O)Nc2ccc3c(c2)OCO3)cc1Cl	5	.	17	0	51*	-11	-3	0	61*	36	-1
COc1ccc(N=Cc2c(O)[nH]c3ccccc23)cc1	28	4	24	11	68*	66*	2	83*	99*	76*	18
CCc1ccc2nc3sc(C(=O)O)cc3cc2c1	50*	36	28	-33	4	37	58*	53*	82*	76*	67*
COc1cccc(Nc2nc(-c3ccc(O)cc3)cs2)c1	36	6	-1	-40	-2	0	.	.	.	.	.
Cc1cccc(/C=N\Nc2cn[nH]c(=O)c2Cl)c1	76*	-3	-11	-193	71*	55*	71*	67*	88*	76*	45
CCc1ccc(/C=C2\SC(=S)N(CCCC(=O)Nc3ccc(C(=O)O)cc3)C2=O)cc1	92*	.	11	19	83*	94*	93*	97*	98*	77*	55*

Assay outcomes (PubChem BioAssay)
